Experimental data as given in ChEMBL document CHEMBL3988442, “University of Dundee, Small-Polar-MMV Screening Library” (2021).
Values joined by “and” are separate entries in the source; they are usually repeats but may differ in a detail not shown here. Equal values may be shown once. Out of some 34,000 compounds screened, about 290 (0.85%) showed an effect of 50% or more. The sample as a whole holds a higher share of strong results than the screen did.

Tested on: Plasmodium falciparum
Assay: Plasmodium falciparum sporozoite viability assay
Assay type: functional, organism-based
Set-up: scale not given: in the data most compounds retested in dose-response had high values

SMILES	Percent Effect	Percent Effect (10 mM as filed; unlikely as a test dose)
CN1CCOC(C(=O)Nc2ccc3c(c2)nc(C(C)(C)C)n3C)C1 (centres undefined)		104.1% and 105.2%
Cc1nc(C(=O)NCc2ccccn2)cc(C2CCCN2)n1 (centres undefined)	15.86%	
O=C(CCn1cccn1)NS(=O)(=O)N1CCCc2ccccc21		88.08% and 94.17% and 83.19%
Cc1cc(C)n(CC2CCCN2CCS(C)(=O)=O)n1 (centres undefined)	6.268%	
Cc1cc2cc(C(=O)N[C@@H]3CC[C@@H](N4CCNC(=O)C4)[C@@H]3O)ccc2o1	-1.506%	
CN(C)C(=O)CS(=O)(=O)Cc1cc(Cl)c2c(c1)OCCO2	4.247%	
Cl.Cn1ccnc1CNC(=O)c1cnc(C2CCNCC2)cn1	2.787%	
O=C(Cn1cccc2cc(-c3ccc(F)cc3)nc1-2)N1CCC(O)CC1	-1.811%	
CC(C)N1c2sc(-c3ccsc3)nc2CC1C(=O)NC1CC1 (centres undefined)		76.28% and 81.46%
CCC1=N[C@@]2(CC[C@@H]3CN(Cc4ccc(Cl)cc4)C[C@@H]32)C(=O)N1C.O=C(O)C(F)(F)F	-5.486%	
Cc1c(C)n2c(SCC(=O)N3CCCCCC3)nnc2[nH]c1=O		-20.75% and -26.48%
C=Cn1ncc(CN2C[C@@H]3CCCN3C[C@H]2Cc2ccccc2)c1C	-1.399%	
Cc1ccc(CN2CCC3(CC2)CCN(C(=O)c2cccn2C)C3)cc1.O=C(O)C(F)(F)F	-1.664%	
CNc1ccc(C2CN(c3cc(C)nc(N)n3)CCO2)nc1 (centres undefined)	20.28%	
O=C(NCc1ccccc1F)N1CCC(C2OCCO2)CC1	0.1127%	
CNC(=O)Cc1ccc(NC(=O)NC(C)C(C)C)cc1 (centres undefined)		-4.587% and -4.397% and -12.09%
O=C(COc1coc(CN2CCOCC2)cc1=O)c1ccc(Cl)cc1	-1.015%	
Cc1cnn(CCNCc2c(C(C)C)nn(C)c2Cl)c1	-5.882%	
Cc1c[nH]nc1C1CN(Cc2cnn(-c3ccccc3C(=O)O)c2)C1	-1.554%	
Cc1csc(NC(=O)[C@@H]2C[C@H]3[C@H](CCN3c3ncccn3)O2)n1.O=C(O)C(F)(F)F	2.312%	
Cc1noc(C2CCN(C(=O)Nc3ccc(N(C)C)nc3)CC2)n1		63.01% and 33.92% and 30.08%
CCc1n[nH]c(C(=O)NCCn2nccc2C)c1C		28.41% and 66.23% and 77.05%
CC1COCCN1C(=O)COc1cccc(Oc2ccccn2)c1 (centres undefined)		-6.319% and -6.647% and 2.396%
CN1CCn2nc(-c3nc4ccccc4n3C)cc2C1		21.76% and 43.98%

SMILES	Percent Effect	Percent Effect (10 mM as filed; unlikely as a test dose)
Cl.OC1(c2ccc(F)cc2)CCN(Cc2ccccc2N2CCCC2)CC1	10.2%	
Cc1ccc(C(O)CN2CCN(Cc3nccn3C)CC2)cc1C (centres undefined)	1.122%	
CSc1ccccc1C(=O)Nc1ccc(OC2CCN(C)CC2)cc1		86.05% and 73.83% and 74.05%
CCNC(=O)C(C)NC(=O)c1cnc(-c2ccc(C)cc2C)s1 (centres undefined)	5.538%	
COCC(NC(=O)c1cn2ccsc2n1)c1ccnn1C (centres undefined)	0.7162%	
c1cncc(CN2CCCC3(COCCN(c4cncnc4)C3)C2)c1 (centres undefined)	-1.976%	
CC(=O)N1CCC(CCc2ccnc(NC(=O)c3ccccn3)c2)CC1		74.38% and 72.77% and 65.08%
CC/N=c1\nc(NCC)nc2n1C(O)(Nc1ccc(C)cc1C)CS2 (centres undefined)		76.89% and 79.52%
CCn1ncc2c1CCCC2NCc1ccc2c(c1)OCCO2 (centres undefined)		33.22% and 25.15%
c1cc(-c2noc([C@@H]3Cc4nc[nH]c4CN3)n2)ccn1		-0.1591% and 11.18%
Cl.Cn1cc([C@@H]2CN(S(=O)(=O)c3cccs3)C[C@H]2N)c2ccncc21	-0.5895%	
Cc1n[nH]c(C(=O)NCc2ccnc(OCC(F)(F)F)c2)c1Br	-2.803%	
CC1CCc2nn(CCNC(=O)Cc3ccccc3F)c(=O)cc2C1 (centres undefined)		-25.04% and -6.135% and -21.75%
Cc1csc(CNC(=O)N2CCN(Cc3cc(C)on3)CC2)n1	3.68%	
CS(=O)(=O)NC1CCN(C(=O)NCCc2ccccn2)CC1	-4.021%	
COC1COC2(CCN(CC3CCOCC3)CC2)C1.O=C(O)C(F)(F)F (centres undefined)	2.7%	
CC(=O)N1CCc2ncc(CNC(=O)C3CCC3)n2CC1	-7.632%	
CCc1n[nH]c(C2CN(C(=O)c3ccnc(C)n3)CCO2)n1 (centres undefined)	-2.148%	
CC(C(=O)N1CCOCC1)n1nc(-c2cccs2)cc(N)c1=O (centres undefined)	-6.596%	
CC(C)c1n[nH]c(C2CN(C(=O)c3cn4ccccc4n3)CCO2)n1 (centres undefined)	-4.937%	
Cc1nc(C)n(CC2CCCN(CCOc3ccccc3C#N)C2)n1 (centres undefined)	12.74%	
CCC(=O)N1CC[C@H](O)[C@@H]1Cc1ccccc1	-1.986%	
COCc1cncc2c1CCN(C(=O)c1ccc(C#N)cc1)C2.O=C(O)C(F)(F)F	7.706%	
CCC(NC(=O)CCNC(=O)c1ccccc1F)c1cc(C)ccn1 (centres undefined)		-6.667% and 1.59%

SMILES	Percent Effect	Percent Effect (10 mM as filed; unlikely as a test dose)
CN(Cc1nccn1C)c1ccc(-c2nccn2C)nn1		-4.7% and -1.79%
CN(CCc1ccccn1)C(=O)c1cnn(-c2ccccc2F)c1N	-5.321%	
Cc1ccnc(NC(=O)c2ccc(C)o2)c1		-40.27% and -55.88%
CCCc1nc(CN2CCN(CC(O)c3ccccc3)CC2)no1 (centres undefined)		-24.09% and -24.64% and -18.14%
Cc1cc(NC(=O)CN(C)C2CCCN(c3cccnn3)C2)on1 (centres undefined)	6.872%	
Cc1cncnc1C1CCN(CC2CC2)CC1	1.471%	
Cc1cc(CN(C)C(=O)c2ccc(N(C)C)nc2)no1	3.089%	
CCn1cc(CNc2ccc(N(C)CCOC)cn2)cn1		4.885% and 7.278%
CCNCc1ccc(OCc2ccc3c(c2)OCCO3)cc1.Cl		-24.62% and -4.131%
CCC(O)CN1CCN(C(=O)c2sccc2OC)CC1 (centres undefined)	5.511%	
COc1ncccc1CN1CCc2[nH]nc(C(=O)N(C)C)c2C1	10.07%	
NC(=O)c1cn[nH]c1C1CCCN1C(=O)c1ccccc1 (centres undefined)	-3.133%	
CN(C)c1ccc(C(=O)N2CCCN(Cc3cnn(C)c3)CC2)nn1	-1.596%	
CC(C)c1ncc2c(n1)CN(Cc1nc(-c3ccoc3)no1)CC2		11.99% and 7.268% and 10.61%
CC(=O)N1CCCC1C(=O)NCCOc1cccc(F)c1 (centres undefined)	-6.239%	
Cc1ccsc1CNC(=O)c1ccc(N2CCNC2=O)cc1	-9.9%	
N#Cc1cccc(N2CC3(CCN(C(=O)c4ccncc4)C3)CC2=O)c1.O=C(O)C(F)(F)F (centres undefined)	-19.71%	
Cl.O=C(Nc1ccccn1)c1cncc(C2CCNCC2)n1	-0.4476%	
CCn1cc(CN2CCCN(C(=O)c3ccccc3OC)CC2)cn1	5.544%	
CC(C)c1nc2c(n1C)CCN(Cc1nc(-c3ccoc3)no1)C2		83.83% and 76.55% and 70.15%
CCc1nnc2n1CCN(CCC(=O)Nc1sccc1C#N)C2	5.694%	
Cc1ccnc(NC(=O)c2ccc(Cl)o2)c1		72.69% and 57.82%
Cc1ncsc1CN(C)Cc1cc2c(cc1OC(F)F)OCO2		74.26% and 62.83%
CC(C)N(Cc1nc(-c2cccs2)no1)CC1CCC(=O)N1 (centres undefined)	3.846%	

SMILES	Percent Effect	Percent Effect (10 mM as filed; unlikely as a test dose)
COc1ccccc1CNC(Cc1cccs1)c1nc(C)cs1.Cl (centres undefined)	-2.216%	
Cc1cccc(-c2noc(CN3CC(n4cc(C)cn4)C3)n2)c1	-1.145%	
CCn1ncc2c1CCCC2NCc1cscn1 (centres undefined)		-18.21% and -26.49%
COCCn1ccc2c(NC(=O)c3n[nH]c4c3CCC4)cccc21		-3.571% and -16.58% and -12.91%
CC(Nc1nccc(CCC(F)(F)F)n1)c1nc(-c2ccncc2)no1 (centres undefined)		-11.17% and -18.73%
COc1ccc(CN(C)c2ccc(-c3nccn3C)nn2)cc1OC		63.95% and 77.57%
Oc1nnc(-c2ccccc2)c2sc(N3CCCCC3)nc12		60.86% and 56.27%
NC(=O)CC1CCN(C(=O)NCc2ccc(-c3ccn[nH]3)cc2)CC1	2.866%	
CCCc1cc(NC(=O)c2cc(N3CCNC3=O)c(F)cc2F)n[nH]1	-27.19%	
Cc1cc(C(=O)N2CCN(c3ncc4c(n3)CCOC4)CC2)sc1C	-7.443%	
CN(C)CC1CN(Cc2nc(-c3ccccn3)no2)CCO1 (centres undefined)	24.23%	
Cc1cnn(CC2CCCN2Cc2nc(N)c3ccccc3n2)c1 (centres undefined)		22.63% and 18.94% and 34.15%
CN(Cc1ccoc1)c1ccc(-c2nccn2C)nn1		-6.958% and -8.789%
CC(C)n1nnc(CC(=O)NCC2(c3ccccc3F)CCCC2)n1	17.65%	
Fc1cccc(Cc2cncc(C3CCCN3C3CCOCC3)n2)c1 (centres undefined)	-10.3%	
O=C1NCCN1C1CCN(CCOc2cccc3ccccc23)CC1	0.4468%	
CN1CCN(Cc2cn3c(n2)CN(C2CCOCC2)CC3)CC1.O=C(O)C(F)(F)F.O=C(O)C(F)(F)F.O=C(O)C(F)(F)F	10.57%	
CN(C)CC1CSCCCN1C(=O)c1ccc(-c2ccccc2)cc1 (centres undefined)	11.37%	
COc1ccc(CC(=O)N2CCCC(n3cccn3)C2)cc1F (centres undefined)	5.192%	
Cc1ccnc(NC(=O)CSCc2cccnc2)c1		65.53% and 89.16%
NC(=O)Cn1cc(NC(=O)N2CCCC(O)C2)cn1 (centres undefined)	9.794%	
Cc1nc(N(CCC(N)=O)Cc2ccccc2)c2nc(C)oc2n1	2.982%	
